# Measurements from ChEMBL document CHEMBL3988442, “University of Dundee, Small-Polar-MMV Screening Library” (2021).
# Target: AMP-activated protein kinase, AMPK (Homo sapiens) (UniProt P54646+O43741+P54619+Q9UGJ0+Q9Y478+Q13131+Q9UGI9)
# Assay: AMP-dependent Kinase enzyme assay. An in vitro enzyme assay that detects ADP turnover that is directly proportional to AMPK activity. This uses naive AMPK that is activated during the assay with MK-8722
# Format: functional
# Parameters: scale not given: direction of the effect not stated beside the values
# Settings: 30 µM
row,SMILES,Percent Effect
1,COc1cccnc1NC(=O)COC1CCCC1,8.7%
2,Cc1cc(CN(C)C(C(=O)O)c2cccc(C(F)(F)F)c2)on1 (stereo unspecified),3.9%
3,Cc1nnc(CN(C)CC(=O)N2CCCC(C(F)(F)F)C2)n1C (stereo unspecified),14.3%
4,Cc1cc(NC(=O)C(C)NCCn2cccn2)no1 (stereo unspecified),-0.416%
5,O=C1OCCCN1Cc1nc(-c2ccncc2)no1,-2.07%
6,O=C1CC2(CCN(Cc3ccc(-c4ccccc4)s3)C2)C(=O)N1 (stereo unspecified),84.9%
7,CC(=O)Nc1ccc(Oc2cc(C)nc(C3CCCNC3)c2)cc1 (stereo unspecified),-6.11%
8,C[C@@H]1CN(C(=O)C2(Cn3cccn3)CC2)CC[C@@]1(O)C1CC1,-6.74%
9,CC(OCC1CC1)C(=O)Nc1ccn(Cc2ccccc2)n1 (stereo unspecified),2.88%
10,COCCn1ccnc1C1CCCN(C(=O)CSc2nnc(C)o2)C1 (stereo unspecified),1.51%
11,O=C(NCc1ccc(-n2cncn2)nc1)c1cc[nH]n1,2.82%
12,Cc1ncsc1C(=O)NCCCN1CCCCCC1=O,-10%
13,CCCSCC(=O)NCc1cccc(CN(C)CC)c1,5.85%
14,CCn1c(C2CCNCC2)nn(CCn2ccc(C)n2)c1=O,5.45%
15,Cc1ccc(C(CNC(=O)c2cc(=O)c3ccccc3[nH]2)N(C)C)cc1 (stereo unspecified),6.26%
16,CNS(=O)(=O)CC(=O)NCc1cc2c(s1)CCC(C)(C)C2,-1.02%
17,CCSc1ncc(CN2CCN(c3ccc(C#N)cc3)C(=O)C2)cn1,2.89%
18,CC(C)N(C)S(=O)(=O)c1ccc2c(c1)CCN(C(=O)c1cscn1)C2,-3.43%
19,CN(Cc1ccncc1)Cc1cnn(-c2ccc(F)cc2)c1,11.6%
20,CCCn1nnnc1COC(=O)C1Cc2cc(Cl)ccc2O1 (stereo unspecified),6.63%
21,CC(=O)N1CCCC1CCc1ccnc(-c2cncnc2)c1 (stereo unspecified),22.4%
